# Reference: PubChem BioAssay (EPA / NIEHS)
# Activity calls are given as the source filed them. Rule for the calls: active = hit-call score of the fitted dose curve at least 0.9, where 1 is the maximum; inactive = score below 0.9.
# Test: STM_H9_OrnithineISnorm_perc: Stemina devTOX quickPredict H9 human embryonic stem cell (hESC)-based Assay for Ornithine (ORN) Metabolite Biomarker, Normalized (AID 2283712);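 note: ornithine released into spent medium during last day measured by mass spectrometry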
# Summary of the method: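 Ornithine in spent medium from the last 24 h of a 72 h exposure, deproteinised and quantified by UPLC-HRMS against an isotope-labelled internal standard, expressed relative to 0.1% DMSO. Pluripotent H9 cells; compound refreshed every 24 h.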
SMILES,outcome,AC50
Cc1ccc(-c2cc(C(F)(F)F)nn2-c2ccc(S(N)(=O)=O)cc2)cc1,inactive,–
CCC(C)N(C)C(=O)c1cc2ccccc2c(-c2ccccc2Cl)n1 (centres undefined),inactive,–
CC(C)OC(=O)C(C)(C)Oc1ccc(C(=O)c2ccc(Cl)cc2)cc1,inactive,–
CCCCCCCCCC[N+](C)(C)[O-],inactive,–
CC(COCC(C)OC(=O)c1ccccc1)OC(=O)c1ccccc1 (centres undefined),inactive,–
O=C(O)CN(CC(=O)O)CC(=O)O,inactive,–
CC(=O)CC(c1ccccc1)c1c(O)c2ccccc2oc1=O (centres undefined),inactive,–
N[C@@H](Cc1c[nH]c2ccccc12)C(=O)O,inactive,–
O=C(O)c1cccnc1,inactive,–
O=Cc1ccccc1C=O,inactive,–
O=C(Oc1ccccc1)c1cccc(C(=O)Oc2ccccc2)c1,inactive,–
Cc1cc(Cc2ccc(N)c(C)c2)ccc1N,inactive,–
CN(C)CCCN1c2ccccc2Sc2ccc(Cl)cc21,–,3.51 µM (active)
CCc1nc(N)nc(N)c1-c1ccc(Cl)cc1,–,30.7 µM (active)
Cc1ccc(C(C)(C)C)c(O)c1,inactive,–
CCCC[C@H]1CN(CC2CCOCC2)C(=O)OC12CCN(C1(C)CCN(C(=O)c3c(C)ncnc3C)CC1)CC2,inactive,–
CC(=O)[C@@]1(O)CC[C@H]2[C@@H]3CCC4=CC(=O)CC[C@]4(C)[C@H]3CC[C@@]21C,–,62 µM (active)
CCN(CC)CCOc1ccc(C(=C(Cl)c2ccccc2)c2ccccc2)cc1,–,6.22 µM (active)
CCc1cc(C2=C(C(=O)O)N(c3ccccc3C(F)(F)F)S(=O)(=O)c3ccccc32)cc2c1OCO2,inactive,–
